# Measurements from PubChem BioAssay (EPA / NIEHS).
# “And” between values parts separate entries of the source, which are not always exact repeats. Equal values may be shown once. Some compounds were tested as several samples or in several runs, with calls that do not always agree. The source made the active and inactive calls. Rule for the calls: active = hit-call score of the fitted dose curve at least 0.9, where 1 is the maximum; inactive = score below 0.9.
# Test: ATG_TGFb_CIS: Attagene CIS-FACTORIAL HepG2 Assay for human Transforming Growth Factor (TGF) (AID 2282967)
# Details: HepG2 Attagene CIS TGFb reporter, mRNA transcription; actives raise or lower the signal
# Method: ATG_CIS is a cell-based, multiplexed-readout assay that uses HepG2, a human liver cell line, with measurements taken at 24 hours after chemical dosing in a 24-well plate.ATG_TGFb_CIS is one of 52 assay component(s) measured or calculated from the ATG_CIS assay. It is designed to make measurements of mRNA induction, a form of inducible reporter, as detected with fluorescence intensity signals by Reverse transcription polymerase chain reaction (RT-PCR) and Capillary electrophoresis technology.Data from the assay component ATG_TGFb_CIS was analyzed into 1 assay endpoint. This assay endpoint, ATG_TGFb_CIS, was analyzed with bidirectional fitting relative to DMSO as the negative control and baseline of activity. Using a type of inducible reporter, measures of mRNA for gain or loss-of-signal activity can be used to understand the reporter gene at the transcription factor-level as they relate to the gene TGFB1. Furthermore, this assay endpoint can be referred to as a primary readout, because this assay has produced multiple assay endpoints where this one serves a reporter gene function. To generalize the intended target to other relatable targets, this assay endpoint is annotated to the growth factor intended target family, where the subfamily is transforming growth factor beta.
# Human liver HepG2 cells are transiently transfected with multiple reporter transcription units (MRTUs) in 6-well plates using FuGene 6 reagent (Roche; 3 ml FuGene/1 mg DNA). The MRTU constructs are regulated by a cis-regulating element (promoter). […] A major difference between the CIS and TRANS system is that in CIS activities of endogenous TFs are measured, whereas the TRANS assay evaluates changes in activities of exogenous, chimeric NR-Gal4 proteins. […] At the end of 24 hour incubation, total RNA was isolated using TriZol reagent (Invitrogen). The isolated RNA is then reverse-transcribed using oligo(dT) primer and Mo-MLV reverse transcriptase (Invitrogen) with DNAse I (Ambion) treatment for 30 min. The one-tenth of the produced cDNA was amplified by PCR using Taq DNA polymerase (Invitrogen) and two reporter sequence-specific primers. The PCR products were fluorescently labeled by primer extension with 6-arboxyfluorescein (6-FAM) 5'-labeled reporter sequence-specific primer (2 min at 95 C, 20 s at 68 C and 10 min at 72 C) and these products were digested with 5U of HpaI (New England Biolabs) for 2h at 37 C. The fragments were purified using Qiaquick PCR columns (Qiagen), analyzed on an ABI 3130xL genetic analyzer (Applied Biosystems) with peak positions identified by using a set of X-rhodamine (ROX)-labeled MapMarker1000 molecular weight standards (BioVentures). The raw capillary electrophoresis data was processed using Attagraph software (Attagene).
SMILES,outcome,AC50
Cc1cc(Cl)ccc1O[C@H](C)C(=O)O,inactive,
ClC1(Cl)C2(Cl)C3(Cl)C4(Cl)C(Cl)(Cl)C5(Cl)C3(Cl)C1(Cl)C5(Cl)C24Cl (stereo not given),inactive,
O=C1C(Cl)=C(Cl)C(=O)c2ccccc21,inactive,
COc1cccc(C=O)c1,,175 nM (active)
CC(C)CCCCCCOC(=O)c1ccccc1C(=O)OCCCCCCC(C)C,inactive,
COc1ccc(OC)c(C=O)c1,inactive,
CC(C)(OO)c1ccccc1,inactive,
CC(=O)C(Cl)C(=O)N(C)C (stereo not given),inactive,
CCOP(OCC)OCC,inactive,
O=[N+]([O-])c1c(Cl)c(Cl)cc(Cl)c1Cl,inactive,
Nc1ccc(N=Nc2ccc(-c3ccc(N=Nc4c(S(=O)(=O)O)cc5cc(S(=O)(=O)O)c(N=Nc6ccccc6)c(O)c5c4N)cc3)cc2)c(N)c1,inactive,
Cc1ccccc1N,inactive,
CC(=O)[O][Hg][c]1ccccc1,inactive,
CCOP(=S)(OCC)Oc1nc(Cl)c(Cl)cc1Cl,inactive,
CCCCP(CCCC)CCCC,inactive,
CC(C)(C)CC(C)(C)c1ccc(O)cc1,inactive,
CCOP(=S)(OCC)SCCS(=O)(=O)CC,inactive,
OCc1ccco1,inactive,
OCC(O)CCl (stereo not given),inactive,
C=CC(=O)N(C)C,inactive,

SMILES,outcome,AC50
Cn1sc(Cl)cc1=O,inactive,
CN(C)N=O,inactive,
CCCCC(CC)CO[N+](=O)[O-] (stereo not given),inactive,
N#CCc1ccc(Cl)cc1,inactive,
CN(C)P(=O)(N(C)C)N(C)C,inactive,
C[C@]12CCC(=O)C[C@@H]1CC[C@@H]1[C@@H]2CC[C@]2(C)[C@@H](O)CC[C@@H]12,inactive,123 µM (active) and 99.6 µM (active)
CC(=[OH+])/C=C(/C)[O-].CC(=[OH+])/C=C(/C)[O-].CC(=[OH+])/C=C(/C)[O-].[Al],inactive,
BrCCBr,inactive,
CCC[CH2][Sn]([Cl])([Cl])[Cl],inactive,
CNC,inactive,
NC(=O)O,inactive,
O=C(O)C(Cl)(Cl)Cl,inactive,
Oc1c(I)cc(I)cc1I,inactive,
Cc1cc(=O)[nH]o1,inactive,
O=C(O)C(F)(F)C(F)(F)C(F)(F)C(F)(F)C(F)(F)C(F)(F)C(F)(F)C(F)(F)C(F)(F)C(F)(F)F,,105 µM (active) and 13.4 µM (active)
CCCCCCCCCl,inactive,
CC(C)(C)c1cc(O)ccc1O,inactive,
CCc1ccccc1C,inactive,
COc1ccccc1OC,inactive,
